A selection: hits, their analogues and other compounds. The true share with any hit is near 0.4%.
Rac1 act GTP bind: alters GTP binding to activated mutant human Rac1; P63000; GST-Rac1 activated beads, fluorescent GTP binding, flow cytometry; actives lie on both sides; 100% means binding = to untreated wells; percent activity (GTP binding), % at 10 µM; 190,000 tested, 0.11% active;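 active means GTP binding at least 20 percentage points away from the 100% baseline, in either direction, so actives lie on both sides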
Rab7 wt modul: dog Rab7 wildtype GTP binding, inhibitors and activators. 190,000 tested, 0.055% active. GTP binding activity (percent of control), % at 10 µM. GST-Rab7 beads, fluorescent GTP binding, flow cytometry; actives lie on both sides; untreated = 100%, excess cold GTP = 0%;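 active means fluorescent GTP binding to Rab7 beads changed by at least 20 points from the 100% baseline, either direction, mostly lower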;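 further: median green fluorescence of bound Bodipy-FL-GTP per Rab7 bead population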
Rac1 wt GTP bind: modulators of human Rac1 wildtype GTP binding; GST-Rac1 beads, fluorescent GTP binding, flow cytometry; actives lie on both sides; 0 = cold GTP competed, 100 = untreated; 190,000 tested, 0.27% active; GTP binding activity (% of control), % at 10 µM; P63000; AID 757;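 active means GTP binding activity at least 20 points away from the 100% control level, either lower or higher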
Cdc42 wt GTP: human Cdc42 wildtype GTP binding change, either direction. P60953. GST-Cdc42 beads, Bodipy-GTP binding, flow cytometry; actives lie on both sides. percent activity (GTP binding), % at 10 µM. 190,000 tested, 0.2% active. AID 761;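 active means percent activity GTP binding at least 20 points away from the 100% baseline, either down as inhibitor or up as activator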;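 further: median bead fluorescence of bound Bodipy-FL-GTP at 100 nM; 0% = excess unlabeled GTP control and 100% = no compound control; below 100% means less GTP binding so inhibitor and above means activator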
Target sequence (P60953 whole entry, looked up): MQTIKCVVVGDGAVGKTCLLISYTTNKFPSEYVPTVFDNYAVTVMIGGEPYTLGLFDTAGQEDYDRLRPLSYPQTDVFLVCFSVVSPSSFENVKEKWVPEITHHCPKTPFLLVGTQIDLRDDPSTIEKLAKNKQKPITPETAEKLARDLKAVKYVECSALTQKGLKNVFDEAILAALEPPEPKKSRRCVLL
Rab2A wt mod: changes GTP binding to wildtype dog Rab2A, up or down. P61105. GST-Rab2 wt beads, Bodipy-GTP binding, flow cytometry. GTP binding activity, % at 10 µM. 190,000 tested, 0.19% active. AID 760;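 active means GTP binding activity at least 20 points away from 100%, either lowered or raised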;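 further: 0% = beads with excess unlabeled GTP and 100% = no-compound control corrected for plate trend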
HRas wt GTP: human HRas wildtype GTP binding, change in either direction | P01112 | GST-Ras wt beads, Bodipy-FL-GTP binding, flow cytometry; actives lie on both sides | GTP binding activity, % at 10 µM | 190,000 tested, 0.14% active;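 active means GTP binding activity at least 20% away from the 100% baseline, either lowered as inhibitor or raised as activator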;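 further: 0% = unlabeled GTP competition control and 100% = no-compound control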
Numbers without * were called inactive.

SMILES | Rac1 act GTP bind | Rab7 wt modul | Rac1 wt GTP bind | Cdc42 wt GTP | Rab2A wt mod | HRas wt GTP
COc1ccc(C(=O)CC2(CC(=O)c3ccc(OC)cc3)C(=O)N(C)C(=O)N(C)C2=O)cc1 | 94 | 100 | 100 | 99 | 99 | 101
OC(CCNCCc1c[nH]c2ccccc12)C(F)(F)F (centres undefined) | 95 | 95 | 101 | 99 | 97 | 97
CN1C(=O)N(C)C(=O)C2(Cc3c(ccc4ccccc34)N(C)C2)C1=O | 79* | 96 | 86 | 86 | 91 | 96
CCOc1ccc(-n2c(O)c(C=Nc3ccc(N4CCOCC4)cc3)c(=O)[nH]c2=O)cc1 | 93 | 95 | 98 | 98 | 95 | 98
Cc1sc(-n2c(C)cc(C=C3C(=O)NC(=O)NC3=O)c2C)c(C#N)c1C | 78* | 89 | 79* | 81 | 82 | 85
CC1(C)CC(n2[nH]c(=O)c3c2NC(=O)CSC3c2ccccc2)CCO1 (centres undefined) | 96 | 96 | 102 | 94 | 75* | 97
Cc1cc(C)cc(N2C(=O)NC(=O)/C(=C\C=C\c3ccco3)C2=O)c1 | 84 | 88 | 78* | 78* | 83 | 85
Cc1cc(/C=C2\C(=O)NC(=O)N(c3ccc(Cl)cc3)C2=O)c(C)n1-c1sc2c(c1C#N)CCCC2 | 86 | 96 | 99 | 93 | 91 | 94

Compound activity from PubChem.
